{
  "source": "PubChem BioAssay (Tox21)",
  "note": "Calls of active or inactive are those of the source. The call rests on the fitted dose curve; in most records, active means well fitted curve in the direction sought with a large enough effect in the repeat runs; inconclusive means weak or mixed curves; inactive means flat fitted curve, though single readings scatter.",
  "data": [
    {"assay": "qHTS assay to test for compound auto fluorescence at 590 nm (red) in HEK293 cell free culture (AID 720683)", "conditions": "cell-free medium autofluorescence, Ex540/Em590 red; series mostly up to 91.3 µM", "description": "U.S. Tox21 Program National Center for Advancing Translational Sciences [NCATS] NIH Chemical Genomics Center [NCGC] U.S. Environmental Protection Agency [EPA] National Institutes of Environmental Health Sciences [NIEHS] National Toxicology Program [NTP] U.S. Food and Drug Administration [FDA] Tox21 Assay Overview: Compound auto fluorescence often interferes with screening of the compound library against various biological targets and signaling pathways. Some of these compounds may have fluorophoric properties. Such properties may interfere with the assay outputs resulting in false positives and/or negatives. To decrease such complications and ensure the compound activities are relevant in terms of biological response, the Tox21 10K compound library was screened for auto fluorescence. From the fluorophores used as reporter signals in our screening assays, the auto fluorescence equivalencies of compounds against three fluorophores have been evaluated: Triamterene, Fluorescein and Rose Bengal sodium for blue, green and red fluorescence, respectively. The fluorescence intensities were measured using Excitation/Emission wavelengths at 405/460nm, 485/535nm and 540/590nm for blue, green and red labels, respectively. This assay includes the red fluorescence data.\nTox21 Assay Protocol Summary: 5 uL of culture medium (DMEM containing 10% FBS) per well was dispensed into black wall/clear bottom 1536-well plates using a Multidrop Combi Dispenser (ThermoFisher Scientific, Waltham, MA). After 23 nL compound or DMSO vehicle was transferred into assay plate by a pintool work station (Kalypsys, San Diego, CA), fluorescence intensities in the assay plates were measured by an Envision (PerkinElmer, Shelton, CT) plate reader using three labels for measuring blue, green and red fluorescence at […] 460, 535 and 590nm respectively.", "values": [
      {"molecule": "COC(=O)/C=C/C(C)=C\\C=C\\C(C)=C\\C=C\\C=C(C)\\C=C\\C=C(C)\\C=C\\C(=O)O", "outcome": "inactive"},
      {"molecule": "O=[N+]([O-])c1ccccc1CCO", "outcome": "inactive"},
      {"molecule": "CC(C)CC(C)(C)C", "outcome": "inactive"},
      {"molecule": "NC(=O)c1ccccc1", "outcome": "inactive"},
      {"molecule": "COc1ccc(CN(CCN(C)C)c2ncccn2)cc1", "outcome": "inactive"},
      {"molecule": "C[C@]12CCC(=O)C=C1[C@@H]1C[C@@H]1[C@H]1[C@@H]3[C@@H]4C[C@@H]4[C@@]4(CCC(=O)O4)[C@@]3(C)CC[C@@H]12", "outcome": "inactive"},
      {"molecule": "Nc1ncnc2c1ncn2[C@@H]1O[C@H](CO)[C@@H](O)[C@H]1O", "outcome": "inactive"},
      {"molecule": "O=P(c1ccccc1)(c1ccccc1)c1ccccc1", "outcome": "inactive"},
      {"molecule": "CC(C(=O)O)c1ccc(/C=C2\\CCCCC2=O)cc1", "note": "(stereo not given)", "outcome": "inactive"},
      {"molecule": "C=CC(=O)OCCCCCCCCCC", "outcome": "inactive"},
      {"molecule": "OCC(O)c1ccccc1", "note": "(stereo not given)", "outcome": "inactive"},
      {"molecule": "CC1(C)CC(O)CC(C)(C)N1[O]", "outcome": "inactive"},
      {"molecule": "CCC(C)CCCC(C)(C)O", "note": "(stereo not given)", "outcome": "inactive"},
      {"molecule": "CO[C@@H]1COCC[C@@H]1N[C@@H]1CC[C@@](C(=O)N2CCc3ncc(C(F)(F)F)cc3C2)(C(C)C)C1", "outcome": "inactive"},
      {"molecule": "CCCCCC1CCC(=O)O1", "note": "(stereo not given)", "outcome": "inactive"},
      {"molecule": "COC(=O)c1cc(Cl)ccc1[N+](=O)[O-]", "outcome": "inactive"},
      {"molecule": "N#C[C@@H]1CC(F)(F)CN1C(=O)CNC1CC2CCC(C1)N2c1ncccn1", "note": "(stereo not given in full)", "outcome": "inactive"},
      {"molecule": "CCCCCCCCCCCCSCCOCCO", "outcome": "inactive"},
      {"molecule": "Oc1ccc(CCNCCCCCCNCCc2ccccc2)cc1O", "outcome": "inactive"},
      {"molecule": "CC1(COc2ccc(CC3SC(=O)NC3=O)cc2)CCCCC1", "note": "(stereo not given)", "outcome": "inactive"},
      {"molecule": "O=S(=O)(O)c1cc(Cl)c(Cl)cc1Cl", "outcome": "inactive"},
      {"molecule": "COc1cc(C)c(Cc2cnc(N)nc2N)cc1OC", "outcome": "inactive"},
      {"molecule": "OCCOc1cccc(OCCO)c1", "outcome": "inactive"},
      {"molecule": "C=C[Si]1(C)O[Si](C)(C=C)O[Si](C)(C=C)O[Si](C)(C=C)O1", "note": "(stereo not given)", "outcome": "inactive"},
      {"molecule": "CCCC1CCOC(C)S1", "note": "(stereo not given)", "outcome": "inactive"},
      {"molecule": "CCCC(=O)OCCC(C)C", "outcome": "inactive"},
      {"molecule": "CC1=C(C)C(=O)C(C(CCCCCC(=O)O)c2ccccc2)=C(C)C1=O", "note": "(stereo not given)", "outcome": "inactive"},
      {"molecule": "CCOc1ccccc1O", "outcome": "inactive"},
      {"molecule": "O=C(O)c1ccc2cc(O)ccc2c1", "outcome": "inactive"},
      {"molecule": "CCOC(OCC)OCC", "outcome": "inactive"},
      {"molecule": "Cc1ccc2c(Cl)cc(Cl)c(O)c2n1", "outcome": "inactive"},
      {"molecule": "CC(=O)c1cccnc1", "outcome": "inactive"},
      {"molecule": "COc1ccc(/C=C/c2cc(OC)cc(=O)o2)cc1", "outcome": "inactive"},
      {"molecule": "O=C(O)CNc1ccccc1", "outcome": "inactive"},
      {"molecule": "CC1(C)[C@@H]2CC[C@]3(C2)[C@@H]1C(=O)CCC3(C)C", "outcome": "inactive"},
      {"molecule": "O=[N+]([O-])c1cccc(I)c1", "outcome": "inactive"},
      {"molecule": "COC(=O)C(C)(C)C", "outcome": "inactive"},
      {"molecule": "C=C[Si](OCC)(OCC)OCC", "outcome": "inactive"},
      {"molecule": "CCCOC(C)=O", "outcome": "inactive"},
      {"molecule": "Cc1cc(SC2=C(O)C[C@@](CCc3ccc(N)cc3)(C(C)C)OC2=O)c(C(C)(C)C)cc1CO", "outcome": "inactive"}
    ]}
  ]
}
